Compounds with a hit are over-represented: about 1.8% of the library has one in this group of screens.
GLP1R inv ag – inverse agonists of human GLP-1 receptor; HEK293 GLP-1R CRE-luciferase, luminescence, 24 h; GLP-1R form is constitutively active; AID 624417; P43220; Potency, µM (series often up to 38.3 µM), without a hit: at the top dose activity change, negative = inhibition, usual class: inhibitors; hit rate 1.6% among 410,000; further: on the % scale 0 is the no-effect control and ±100 the full control effect; nearly all actives have a fitted effect of over 55% in size
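Readout was luciferase luminescence, measured 12 min after detection reagent at room temperature. Beforehand, GLP-1R reporter HEK293 cells had sat 12 h, then received compounds for 24 hr at 37 deg C.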
GLP1R cytotox – cytotoxicity in counter-screen for GLP-1R inverse agonists; HEK293 cAMP-luciferase reporter cells, luminescence, 24 h; Potency, µM (top dose mostly 38.3 µM), without a hit: at the top dose activity change, negative = inhibition, usual class: inhibitors; hit rate 0.13% among 410,000; AID 624418;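 further: loss of luciferase light is scored as toxicity; on the % scale 0 is the no-effect control and ±100 the full control effect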
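To flag toxic compounds, the library was rerun on cells for 24 hr at 37 deg C and 5% CO2. Viability-linked luminescence was captured 12 min after adding luciferase detection reagent.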
PTHR1 ag – activates the human parathyroid hormone receptor PTHR1 | hit rate 0.075% among 410,000 | Potency, µM (series often up to 115 µM), for inactives: top-dose activation, usual class: activators | HEK293 GP2 PTHR1 cells, GloSensor cAMP luminescence, 1 h | Q03431; further: nearly all actives have a fitted effect of over 55% in size
Target sequence (Q03431 whole entry, looked up): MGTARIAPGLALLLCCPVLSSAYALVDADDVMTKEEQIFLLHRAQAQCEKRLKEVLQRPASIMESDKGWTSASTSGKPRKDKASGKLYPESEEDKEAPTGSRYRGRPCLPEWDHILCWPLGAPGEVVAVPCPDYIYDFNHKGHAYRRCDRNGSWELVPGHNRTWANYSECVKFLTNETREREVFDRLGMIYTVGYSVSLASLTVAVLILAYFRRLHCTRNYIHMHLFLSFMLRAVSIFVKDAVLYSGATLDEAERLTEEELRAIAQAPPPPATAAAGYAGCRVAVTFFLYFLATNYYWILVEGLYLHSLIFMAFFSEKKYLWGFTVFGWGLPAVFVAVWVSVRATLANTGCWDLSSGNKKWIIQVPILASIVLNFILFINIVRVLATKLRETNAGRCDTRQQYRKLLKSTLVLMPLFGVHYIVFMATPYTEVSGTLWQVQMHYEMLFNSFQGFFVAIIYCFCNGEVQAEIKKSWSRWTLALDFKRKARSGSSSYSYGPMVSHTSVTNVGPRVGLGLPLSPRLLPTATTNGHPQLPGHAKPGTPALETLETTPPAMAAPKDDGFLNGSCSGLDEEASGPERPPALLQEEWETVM
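HEK-293-derived GP2 cells expressing PTHR1 and a GloSensor cAMP reporter, 3,000/well, plated overnight, given luciferin plus IBMX (each 0.5 mM as added) for 1 h at 37 °C, then compound for 1 h at 37 °C. Luminescence was read after 15 min at room temperature.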
KAT2A inh – GCN5L2 (KAT2A) acetyltransferase inhibition. GCN5L2 HAT assay, ThioGlo1 CoA-SH fluorescence. AID 504327. hit rate 0.21% among 390,000. Potency, µM (series often up to 58.9 µM), for the others: at the highest dose activity change, negative = inhibition, hits mostly inhibitors. Q92830; further: on the % scale 0 is the no-effect control and ±100 the full control effect
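ThioGlo1-coupled HAT assay: 20nM GCN5L2, 70uM acetyl-CoA, 75uM H3(1-25) peptide, pH 7.5. Fluorescence read at 340/540nm at start and after 20 min at room temperature.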
GLP-1R agonist – GLP-1 receptor (human) agonism; P43220; HEK293 GLP-1R CRE-luciferase, luminescence, 4-6 h; cells express a hypersensitive GLP-1R form; Potency, µM (titrated, usually from 45.6 µM), for the others: at the top dose activation, actives largely listed as activators; hit rate 0.007% among 380,000; AID 624172; further: % of control where 0% means no effect
RGS4 inhibitor – blocks human RGS4-accelerated GTP hydrolysis | P49798 | Transcreener GDP fluorescence polarization, RGS4-accelerated GTP hydrolysis | Potency, µM (top dose mostly 114 µM), without a hit: at the top dose activity change, negative = inhibition, actives largely listed as inhibitors | hit rate 0.039% among 390,000; further: on the % scale 0 is the no-effect control and ±100 the full control effect; nearly all actives have a fitted effect of over 75% in size
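MLSMR compounds (23 nl, pin-transferred) preincubated 10 min at room temperature with a 500nM (2x) first reagent, then RGS4 at 900nM (2x) plus Transcreener GDP mix added; fluorescence polarization (620/688 nm) read before and after 90 min at 30 °C.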
Numbers without * were called inactive; ! = a repeat was not active; [ ] = dose if it differs, or a comment. The call rests on the fitted dose curve; in most records, active means well fitted curve in the direction sought with a large enough effect; inconclusive means small, poorly fitted or top-dose-only effect, or another doubt; inactive means no such curve, though single readings can be large; an effect the other way counts as inactive or inconclusive. Potency means the concentration at half of the fitted maximal effect.

For Cc1cc(C)c(S(=O)(=O)NCC(c2ccc(N(C)C)cc2)N2CCc3ccccc32)c(C)c1 (stereo not given) the results were GLP1R inv ag 2µM*, GLP1R cytotox 0%, PTHR1 ag -12%, KAT2A inh 5% and RGS4 inhibitor 19%.
CN(C)CCCNC(=S)N1CCC(C(=O)c2ccc(Cl)cc2)CC1 was read as GLP1R inv ag 2µM*, GLP1R cytotox 7%, PTHR1 ag -31% and GLP-1R agonist 4%.
`S=C(NN=C(c1ccccc1)c1ccccn1)N(Cc1ccccn1)Cc1ccccn1` gave GLP1R inv ag -11%, GLP1R cytotox inconclusive, PTHR1 ag -10%, GLP-1R agonist -10% and RGS4 inhibitor inconclusive.
O=C(O)c1nc(-c2ccccc2)c(C(=O)NC2CC2)[nH]1 was read as GLP1R inv ag 17%, GLP1R cytotox -7%, PTHR1 ag -15% and GLP-1R agonist 0%.
Screening O=C(COc1ccccc1)NC1CCCCC1 returned GLP1R inv ag 0%, GLP1R cytotox 7%, PTHR1 ag inactive, KAT2A inh 2%, GLP-1R agonist -5% and RGS4 inhibitor -15%.
Screening O=C(Nc1ccccc1C(=O)Nc1nccs1)c1ccccc1 returned GLP1R inv ag 9%, GLP1R cytotox 4%, PTHR1 ag -15% and GLP-1R agonist -3%.
Cc1ccc(S(=O)(=O)/C=C/C#N)cc1 was read as KAT2A inh 22µM*! and RGS4 inhibitor 6µM*.
For Cc1ccc(-n2nc3c(c2NC(=O)c2cccs2)CSC3)cc1 the results were GLP1R inv ag -20%, GLP1R cytotox 5%, PTHR1 ag 6%[57.5 µM], KAT2A inh 3.5µM*, GLP-1R agonist 0% and RGS4 inhibitor 6%.
C=CCN(C)CC/C=C1\c2ccccc2CSc2ccccc21 was read as GLP1R inv ag inconclusive, GLP1R cytotox inconclusive, PTHR1 ag -7%, KAT2A inh 1%, GLP-1R agonist 0% and RGS4 inhibitor 6%.
For COc1ccc(S(=O)(=O)N2CCOc3ccccc32)cc1 the results were GLP1R inv ag 3.5µM*, GLP1R cytotox inconclusive, PTHR1 ag 5%, KAT2A inh -18%, GLP-1R agonist -3% and RGS4 inhibitor 13%.
For CC(=NNC(=S)N(Cc1ccccn1)Cc1ccccn1)c1cnccn1 the results were GLP1R inv ag inconclusive, GLP1R cytotox 4.5µM*, PTHR1 ag inactive, GLP-1R agonist -5% and RGS4 inhibitor inconclusive.
For CCc1ccccc1NC(=O)Cn1nnc2sc3c(c2c1=O)CCC(C(C)(C)C)C3 (stereo not given) the results were GLP1R inv ag 11µM*, GLP1R cytotox -14%, PTHR1 ag inactive, KAT2A inh -12% and RGS4 inhibitor 34%.
`CC(C)NC(=O)COc1ncnc2sccc12` gave GLP1R inv ag -3%, GLP1R cytotox 7%, PTHR1 ag inactive, KAT2A inh 32µM*, GLP-1R agonist -7% and RGS4 inhibitor 15%.
Screening CCCCCCCC/C=C\CCCCCCCC(=O)O returned GLP1R inv ag 1%, GLP1R cytotox -7%, PTHR1 ag -40%, KAT2A inh 32µM*!, GLP-1R agonist -3% and RGS4 inhibitor -17%.
CCOC(=O)C(Cc1nc(OCc2ccccc2)cc(OCc2ccccc2)n1)=NO was read as GLP1R inv ag inconclusive, GLP1R cytotox -15%, PTHR1 ag -35%, GLP-1R agonist -3% and RGS4 inhibitor 1%.
`Cc1ccc(NC(=S)NC(NC(=O)c2ccccc2)C(Cl)(Cl)Cl)c(C)c1` (stereo not given) gave GLP1R inv ag 3.5µM*, GLP1R cytotox inconclusive, PTHR1 ag -1%, KAT2A inh -7%, GLP-1R agonist -23% and RGS4 inhibitor inconclusive.
`CCOC(=O)N1CCN(C(=O)CSc2cc(C)nc3c(-c4ccccc4OC)c(C)nn23)CC1` gave GLP1R inv ag 13µM*, GLP1R cytotox inconclusive, PTHR1 ag -6%[57.5 µM], KAT2A inh -3%, GLP-1R agonist 6% and RGS4 inhibitor -1%.
Screening N#Cc1nc(Cc2ccccc2)oc1N1CCCC1 returned GLP1R inv ag 6%, GLP1R cytotox -1%, PTHR1 ag -2%, KAT2A inh -17%, GLP-1R agonist 37% and RGS4 inhibitor 17%.
For Nc1ccccc1SCc1ccccc1 the results were GLP1R inv ag -18%, GLP1R cytotox -4%, PTHR1 ag -1%, KAT2A inh -3%, GLP-1R agonist 13% and RGS4 inhibitor -36%[56.9 µM].
`Cc1coc2c1C(=O)C(=O)c1c-2ccc2c(C)cccc12` gave GLP1R inv ag -6%, GLP1R cytotox -31%, PTHR1 ag -9%, KAT2A inh -24%, GLP-1R agonist -2% and RGS4 inhibitor -51%.
COc1ccc(C)cc1N(C)C(=O)c1sc2nc3n(c(=O)c2c1C)CCCCC3 was read as GLP1R inv ag -9%, GLP1R cytotox 0%, PTHR1 ag 11%, KAT2A inh -25% and RGS4 inhibitor -54%.
Screening Cc1cccc(-c2noc(CN(C3CCCCC3)S(=O)(=O)c3ccc(F)cc3)n2)c1 returned GLP1R inv ag 2%, GLP1R cytotox 3%, PTHR1 ag inactive, KAT2A inh -11% and RGS4 inhibitor 15%.
Screening O=C(Nc1ccc(Cl)cc1)N1CCC(CO)(Cc2ccccc2)CC1 returned GLP1R inv ag 7.9µM*, GLP1R cytotox -15%, PTHR1 ag -26%, KAT2A inh -10%, GLP-1R agonist 10% and RGS4 inhibitor -10%.
For Cc1cccc(Oc2ccc(S(=O)(=O)N3CCCCC3)cc2N)c1 the results were GLP1R inv ag 10µM*, GLP1R cytotox -16%, PTHR1 ag -26%, KAT2A inh -5%, GLP-1R agonist 19% and RGS4 inhibitor -2%[56.9 µM].
`CCn1c(=O)c(C(=O)NCCN2CCCCC2)c(O)c2ccccc21` gave GLP1R inv ag 2.8µM*, GLP1R cytotox inconclusive, PTHR1 ag -21%[57.5 µM], KAT2A inh -2%, GLP-1R agonist 3% and RGS4 inhibitor -3%.
Screening CC(=O)OCC1=C(C(=O)O)N2C(=O)[C@@H](NC(=O)CSc3ccncc3)[C@@H]2SC1 returned KAT2A inh 4% and GLP-1R agonist -4%.
